Counter-ions that a name gives are not always drawn.
Assays:
Experiment in all cases: thermal shift delta Tm vs DMSO control; higher = stronger stabilization (binding)
Settings in all cases: 12.5 µM; protein concentration 2 µM
LOC_OS01G01410-cb001 = tested on: LOC_OS01G01410-cb001
Summary of the method: (§1)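 Rice kinase domain constructs were expressed in E. coli, purified, and tested by differential scanning fluorimetry with compound added in DMSO. Each well of a 96-well plate held 19.5 μl of 2 μM kinase in 100 mM potassium phosphate pH 7.5, 150 mM NaCl, 10% glycerol and 5 × SYPRO Orange, and fluorescence was read from 25°C to 95°C at 0.05°C/s. The melting temperature shift is the mean of triplicates, taken against protein with DMSO alone after Boltzmann fitting.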

LOC_OS01G02750-cb003 = tested on: LOC_OS01G02750-cb003
Summary of the method: as §1

LOC_OS01G10900-cb004 = tested on: LOC_OS01G10900-cb004
Summary of the method: as §1

LOC_OS01G13800-cb001 = tested on: LOC_OS01G13800-cb001
Summary of the method: as §1

LOC_OS01G14860-cb001 = tested on: LOC_OS01G14860-cb001
Summary of the method: as §1

LOC_OS01G21960-cb002 = tested on: LOC_OS01G21960-cb002
Summary of the method: as §1

LOC_OS01G39600-cb002 = tested on: LOC_OS01G39600-cb002
Summary of the method: as §1

LOC_OS01G48390-cb002 = tested on: LOC_OS01G48390-cb002
Summary of the method: as §1

LOC_OS01G51400-cb002 = tested on: LOC_OS01G51400-cb002
Summary of the method: as §1

LOC_OS01G52050-cb004 = tested on: T1, LOC_OS01G52050-cb004
T1 sequence (whole entry): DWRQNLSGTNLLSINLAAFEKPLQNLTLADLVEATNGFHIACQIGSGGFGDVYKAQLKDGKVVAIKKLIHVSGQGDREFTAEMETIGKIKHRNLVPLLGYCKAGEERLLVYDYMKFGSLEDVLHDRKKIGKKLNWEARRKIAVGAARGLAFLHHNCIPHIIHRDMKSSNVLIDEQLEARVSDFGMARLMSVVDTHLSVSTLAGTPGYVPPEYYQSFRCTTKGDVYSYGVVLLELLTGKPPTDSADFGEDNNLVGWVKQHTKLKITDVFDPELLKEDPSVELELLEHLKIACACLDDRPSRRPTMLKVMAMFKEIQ
Summary of the method: as §1

Compound | thermal shift delta Tm (LOC_OS01G01410-cb001) [°C] | thermal shift delta Tm (LOC_OS01G02750-cb003) [°C] | thermal shift delta Tm (LOC_OS01G10900-cb004) [°C] | thermal shift delta Tm (LOC_OS01G13800-cb001) [°C] | thermal shift delta Tm (LOC_OS01G14860-cb001) [°C] | thermal shift delta Tm (LOC_OS01G21960-cb002) [°C] | thermal shift delta Tm (LOC_OS01G39600-cb002) [°C] | thermal shift delta Tm (LOC_OS01G48390-cb002) [°C] | thermal shift delta Tm (LOC_OS01G51400-cb002) [°C] | thermal shift delta Tm (LOC_OS01G52050-cb004) [°C]
CC(C)[C@H](CO)Nc1nc(Nc2cccc(Cl)c2)c2ncn(C(C)C)c2n1 [Purvalanol A] | 1.58 | 3.04 | 0.07 | -0.49 | 1.34 | 2.18 | -0.08 | 2.56 | 0.45 | 5
CCCCNc1ncc(C(=O)NCc2ccc(-n3ccnc3)cc2)c(NC2CCC(O)CC2)n1 (stereo not given) | 3.78 | 2.44 | 0.58 | -0.06 | 4.73 | 1.72 | 2.74 | 2.96 | 0.43 | 7.56
CS(=O)(=O)N1CCc2c(-c3cnc(N)nc3)nc(N3CCOCC3)nc21 | 0.53 | 3.27 | -0.12 | 0.32 | 0.7 | 0.72 | -0.17 | 0.96 | 0.18 | 0.32
Oc1ccc(-c2nc(-c3ccc(F)cc3)c(-c3ccncc3)[nH]2)cc1 | 1.39 | 0.58 | 0.58 | 0.18 | 2.36 | 0.98 | -0.06 | 0.38 | 0.01 | 0.5
C=CC(=O)Nc1ccc2ncnc(Nc3ccc(OCc4cccc(F)c4)c(Cl)c3)c2c1 | 4.44 | 7.88 | 3.29 | 2.47 | 2.59 | 3.8 | 3.44 | 3.63 | 0.29 | 6.13
OCCn1cc(-c2ccc3c(c2)CC/C3=N\O)c(-c2ccncc2)n1 | 0.98 | -2.29 | 0.31 | 0.39 | 0.01 | 0.47 | 0.93 | 0.73 | 0.39 | -0.04
Cn1cnc(N)c2ncnc1-2 [3-Methyladenine (3-MA)] | 0.6 | 5.26 | 0.17 | -0.02 | -0.3 | 0.32 | 0.46 | 1.12 | 0.76 | 0.09
CC#CC(=O)Nc1ccc2ncnc(Nc3cccc(Br)c3)c2c1 | 2.55 | 1.15 | 2.56 | 0.12 | 1.15 | 0.48 | -0.38 | 2.25 | 0.38 | 1.8
CCCNC(=O)Nc1ccc(Oc2ncnc3cc(OC)c(OC)cc23)cc1Cl | 0.04 | 0.33 | -0.21 | -0.35 | -0.27 | 0.37 | 0.76 | 0.53 | -0.13 | 1.02
Cc1c(Cn2c(C)nc3c(C(=O)O)cc(N4CCOCC4)cc32)cccc1C(F)(F)F | 0.42 | 2.18 | 0.15 | -0.48 | -0.01 | 0.56 | 0.55 | 5.45 | 0.63 | -0.39
CNCc1ccc(-c2cc(-c3nc(-c4ccc(S(=O)(=O)C(C)C)cc4)cnc3N)on2)cc1 | 1.4 | 1.1 | 3 | 0.25 | 4.67 | 1.88 | 1.85 | 0.69 | 0.46 | 1.41
CC(C)(C)c1ccc(S(=O)(=O)/C=C/C#N)cc1 | -0.73 | -1.97 | -1.97 | 0.14 | -0.21 | 1.29 | -0.46 | 0.36 | 0.18 | -3.59
COc1cc2ncnc(Sc3nnc(C)s3)c2cc1OC | 1.2 | 0.37 | 0.57 | -0.34 | 0.11 | 0.06 | -0.24 | 2.02 | 0.02 | 0.91
CNC(=O)c1ccc(Nc2ncc(C(F)(F)F)c(NCc3nccnc3N(C)S(C)(=O)=O)n2)cc1 | 1.64 | 3.47 | 1.96 | -0.3 | 7.22 | 2.6 | 5.05 | 3.16 | 0.96 | 6.78
COc1ccc2c(c1)[C@]1(C[C@H]1c1ccc3c(/C=C/c4ccc(CN5C[C@@H](C)O[C@@H](C)C5)cc4)n[nH]c3c1)C(=O)N2 | 1.94 | 8.4 | 1.53 | -0.69 | 1.2 | 0.67 | 2.15 | 1.77 | 1.27 | 4.31
C[C@H]1CNC(=O)c2cnn3ccc(nc23)N[C@H](C)c2cc(F)ccc2O1 | -0.06 | 4.66 | 3.91 | -0.18 | 0.3 | 1.05 | 0.15 | 1.46 | 0.22 | 4.57
COc1ccc(CCNCc2ccc(OCc3ccc(Cl)nc3)c(OC)c2)cc1OC | 0.02 | 0.3 | 0.52 | 0.46 | 0.35 | 0.01 | 0.48 | 0.52 | -0.03 | -0.18
CN1CCN(C2CCN(C(=O)Nc3cc(Oc4ccc(NC(=O)C5(C(=O)Nc6ccc(F)cc6)CC5)c(F)c4)ccn3)CC2)CC1 [Golvatinib (E7050)] | -0.03 | 1.21 | 0.95 | 0.07 | 0.62 | 0.11 | 0.93 | 2.98 | 0.51 | 0.09
OC1CCC(Oc2cccc3cnc(Nc4ccc5nc[nH]c5c4)nc23)CC1 (stereo not given) | 5.55 | 6.21 | 1.42 | 0.31 | 7.5 | 4.16 | 10.3 | 5.98 | 1.07 | 3.63
CC#CC(=O)N1CC[C@@H](n2c(=O)n(-c3ccc(Oc4ccccc4)cc3)c3c(N)ncnc32)C1 [ONO-4059 (GS-4059) hydrochloride] | 0.39 | 0.39 | 0.14 | -0.37 | 0.23 | 0.04 | 0.11 | -0.2 | -0.08 | -0.56

From the supplement of paper PMC9694430
